Data on 36 compounds can be found in PubChem BioAssay.

Unmarked numbers belong to inactive results. No rule for the calls is given here.

The test in a line: P. aeruginosa biofilm formation inhibitors, primary screen, PAO1 strain, BacTiter-Glo luminescence, LB-PBS (AID 1144). The settings on record: 12 h, higher = more signal.
In the case of `C=CCC(OC(C)=O)[C@@H]1[C@@H](N(Cc2cc3ccccc3o2)C(=O)c2ccc(C)cc2)c2cc(OCCCO)ccc2N1C(=O)c1ccc2ccccc2c1` (stereo partly specified), the z-score is -0.571. To `COc1c(C)cc(-c2cc3c(c(-c4ccc(Oc5ccccc5)cc4)n2)[Si](C(C)C)(C(C)C)OC3)cc1C` belongs 0.0144; to `COc1ccc([Si](C)(C)[C@@H]2[C@@H](CC(=O)N3CCC[C@H]3CO)O[C@]3(C(=O)N(C)c4c(Br)cc(C)cc43)[C@H]2C)cc1`, 0.74. To `CCC(CC)C(O)C1C=CC2C(=O)N(c3ccccc3)C(=O)C2N1Nc1ccc(C#N)cc1` (stereo unspecified) belongs -0.939; to `C=CCC(OC(C)=O)[C@@H]1[C@@H](N(Cc2ccc(-c3ccccc3)cc2)C(=O)Cc2ccc(F)cc2)c2cc(OCCCO)ccc2N1C(=O)c1ccc2ccccc2n1` (stereo partly specified), -0.201; to `C=C[C@@H](COC(C)=O)N(Cc1ccccc1[N+](=O)[O-])S(=O)(=O)c1ccc(Br)cc1`, -1.65. As to `COCCOC(=O)N1C(=O)[C@@]2(c3cc(C#CC4=CCCCC4)ccc31)[C@H](C(=O)NC[C@H](O)c1ccccc1)[C@H]1C(=O)O[C@H](c3ccccc3)[C@H](c3ccccc3)N1[C@@H]2c1ccc(O)cc1`, the z-score was 1.19. Take `[N-]=[N+]=Nc1ccccc1[C@@H]1OC(c2ccc(OCCCO)cc2)=N[C@]1(CCS(=O)(=O)c1ccccc1)C(=O)N1CCOCC1`: the z-score was -0.199. The figure for `Cc1ccc(S[C@]2(C(=O)NCC(C)C)CC(=O)N(Cc3ccccc3Cl)[C@@H]2c2ccc(CO)cc2)cc1` is 1.15; for `CC(C)C(=C=CC[C@@H](O)c1ccccc1OCCO)C[C@@H](O)c1ccccn1` it is 0.497.

Turning to `O=C1O[C@H](c2ccccc2)[C@H](c2ccccc2)N2[C@H]1[C@@H](C(=O)NC[C@H](O)c1ccccc1)[C@]1(C(=O)Nc3ccc(C#CCCO)cc31)[C@H]2c1ccc(O)cc1`, the z-score was -1.16. The figure for `COCCOC(=O)N1C(=O)[C@@]2(c3cc(C#CCNC(N)=O)ccc31)[C@H](c1ccccc1OCCO)N1[C@H](c3ccccc3)[C@H](c3ccccc3)OC(=O)[C@H]1[C@@H]2C(N)=O` is 0.287. For the compound `O=C1C2C=CC(C(O)c3cccs3)N(Nc3ccccc3F)C2C(=O)N1c1ccccc1` (stereo unspecified), the z-score was -1.51. To `COCCOC(=O)N1C(=O)[C@@]2(c3cc(C#Cc4ccc(OC)cc4)ccc31)[C@H](C(=O)N1CCN(c3ncccn3)CC1)[C@H]1C(=O)O[C@H](c3ccccc3)[C@H](c3ccccc3)N1[C@@H]2c1ccc(O)cc1` belongs -1.03.

For `COC(=O)c1ccc(C23CC2(C(NP(=O)(c2ccccc2)c2ccccc2)c2ccccc2)C3)cc1` (stereo unspecified), the z-score is 0.523. For `CS(=O)(=O)CCOC(=O)C1=CC(CCCO)=CC(c2cccs2)N(Cc2cc3c(cc2Br)OCO3)C=C1C(=O)OCCS(C)(=O)=O` (stereo unspecified), the z-score was 0.00546. Consider `CC(C)c1ccc(NN2C(C(O)c3ccc(N(C)C)cc3)C=CC3C(=O)N(c4ccccc4)C(=O)C32)cc1` (stereo unspecified), for which the z-score was -0.666. As to `COCCOC(=O)N1C(=O)[C@@]2(c3cc(C#CCC(C(=O)OC)C(=O)OC)ccc31)[C@H](c1ccc(O)cc1)N1[C@H](c3ccccc3)[C@H](c3ccccc3)OC(=O)[C@H]1[C@@H]2C(N)=O`, the z-score was 0.075.

As for `COc1ccc([Si](C)(C)[C@@H]2[C@@H](CCn3cc([C@H](O)c4ccccc4)nn3)O[C@]3(C(=O)N(Cc4ccc(N5C(=O)c6cccc7cccc5c67)cc4)c4ccccc43)[C@H]2C)cc1`, the z-score was 0.364. The figure for `CCOC(=O)C1=CC[C@@H](c2ccccc2)N(S(=O)(=O)c2ccc(C)cc2)[C@H]1C(=O)OCC` is 1.43; for `CCCCCN1CC=CC23O[C@@H]4/C=C\CCCOC(=O)C4[C@H]2C(=O)N(CCCCCCO)[C@@H]3C1=O` (stereo partly specified) it is -2.51. The figure for `COCCOC(=O)N1C(=O)[C@@]2(c3ccccc31)[C@H](C(=O)NC[C@H](O)c1ccccc1)[C@H]1C(=O)O[C@H](c3ccccc3)[C@H](c3ccccc3)N1[C@@H]2c1ccc(OCCO)cc1` is -1.46. Turning to `CC(=O)Nc1cc(Br)ccc1C(=O)O`, the z-score was 0.307. To `CN(C)C(=O)[C@@]1(CCC(=O)OC(C)(C)C)N=C(c2ccc(OCCCO)cc2)O[C@H]1c1ccccc1` belongs -0.573; to `C=CCOC(=O)[C@@H]1[C@H]2C(=O)O[C@H](c3ccccc3)[C@H](c3ccccc3)N2[C@H](c2ccc(OCCOC(=O)[C@@H]3C[C@@H]4C(=O)N[C@@H](Cc5ccccc5)C(=O)N4[C@@H]3c3cccc(OCCO)c3)cc2)[C@@]12C(=O)Nc1ccc(I)cc12`, -0.525. `COc1cc2c(cc1O)C(C)N(Cc1cccc(OC(F)(F)F)c1)CC2` (stereo unspecified): the z-score was -0.334.

Consider `CC(C)CNC(=O)[C@@]1(c2ccc([N+](=O)[O-])cc2)CC(=O)N(CC23CC4CC(CC(C4)C2)C3)[C@@H]1c1ccc(CO)cc1`, for which the z-score is 0.677. The figure for `COc1ccc([Si](C)(C)[C@@H]2[C@@H](CC(=O)N(CCO)Cc3ccccc3)O[C@]3(C(=O)N(C)c4ccccc43)[C@H]2C)cc1` is -0.054; for `CC(C)N1C(=O)C[C@@](C(=O)NCc2ccccc2)(c2ccc([N+](=O)[O-])cc2)[C@H]1c1ccc(CO)cc1` it is -0.936; for `O=C1C2C=CC(C(O)c3ccc(B(O)O)cc3)N(Nc3ccccc3)C2C(=O)N1c1ccccc1` (stereo unspecified) it is -1.06. For the compound `O=C(CCN1CCOCC1)c1cccc(O)c1`, the z-score was -0.779. To `C=CC[C@]1(C(=O)N2CCOCC2)N=C(c2ccc(OCCCO)cc2)O[C@H]1c1ccccc1` belongs -0.248; to `C=CC(=C)C1=CCO[C@@H]1[C@H]1CCCN1S(=O)(=O)c1ccccc1[N+](=O)[O-]`, -0.484. `COc1ccc(C#Cc2ccc3c(c2)[C@]2(C(=O)N3)[C@H](c3ccc(O)cc3)N3[C@H](c4ccccc4)[C@H](c4ccccc4)OC(=O)[C@H]3[C@@H]2C(=O)NC[C@H](O)c2ccccc2)cc1`: the z-score was -0.654. To `CN1C=C(C(=O)OCCS(C)(=O)=O)C(C(=O)OCCS(C)(=O)=O)=CC(CCCO)=CC1C1CC1` (stereo unspecified) belongs -0.483; to `C=CC[C@@]1(C(=O)NCC(O)CO)N=C(c2ccc(OCCCO)cc2)O[C@@H]1c1ccccc1N=[N+]=[N-]` (stereo partly specified), -0.281.
